HT1080-NT tox: qHTS for induction of synthetic lethality in tumor cells producing 2HG: qHTS for the HT-1080-NT fibrosarcoma cell line | HT-1080-NT fibrosarcoma viability, CellTiter-Glo ATP luminescence, 48 h | Potency, µM (doses to about 46.1 µM), for inactives: at the highest dose activity, negative = less viability, hits mostly cytotoxic | 1.6% of 360,000 active | AID 686970, 2013;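 further: NT is the 2HG producing partner of a matched IDH1 knockdown line; potency means the concentration at half of the fitted maximal effect; 0% = DMSO-treated cells and -100% = media-only wells without cells; nearly all actives have a fitted effect of over 55% in size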
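Viability by CellTiter-Glo luminescence after 48 h compound exposure at 37C of HT-1080-NT cells (750/well, RPMI, 5% FBS). % activity scaled between DMSO wells and medium-only wells, then curve-fitted and categorized by curve class.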
HT1080 IDH1KD tx: qHTS for induction of synthetic lethality in tumor cells producing 2HG: qHTS for the HT-1080-IDH1KD cell line; HT-1080 IDH1 knockdown viability, ATP luminescence, 48 h; Potency, µM (titrated, usually from 46.1 µM), inactives show at the top dose activity, negative = toxicity, usual class: cytotoxic; 2% of 360,000 active;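 further: potency means the concentration at half of the fitted maximal effect; 0% = DMSO wells and -100% = cell-free medium wells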
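Using the IDH1-knockdown HT-1080 line run in the same batch and compound series as the NT line, viability after 48 h at 37 °C was determined by CellTiter-Glo luminescence and expressed as % activity.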
TDP1 cell noCPT: qHTS for Inhibitors of human tyrosyl-DNA phosphodiesterase 1 (TDP1): qHTS in cells in absence of CPT; 15% of 420,000 active; DT40 Tdp1-/- hTDP1 cells, no CPT, ATP luminescence, 48 h; Potency, µM (titrated, usually from 46.2 µM), for inactives: top-dose activity change, negative = growth inhibition, actives largely listed as inhibitors; AID 686978, 2013; further: potency means the concentration at half of the fitted maximal effect; nearly all actives have a fitted effect of over 55% in size
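Chicken DT40 Tdp1-/- cells stably complemented with human TDP1 were seeded at 400 cells/well with DMSO in place of 20 nM camptothecin. After compound pinning, cells grew at least 48 hr at 37 °C; viability read by CellTiter-Glo luminescence.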
IL1B secr inh: qHTS for Inhibitors of Inflammasome Signaling: IL-1-beta AlphaLISA Primary Screen; activity change, % at 57.5 µM; THP-1 LPS/ATP IL-1B secretion, AlphaLISA, 16 h; hits give low values; 4.7% of 360,000 active; AID 743279, 2014; in the data active means activity change below about -50%; inconclusive means mostly about -30% to -49%
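THP-1 cells pretreated 1 hr with compounds (up to 57.5 uM final), then stimulated with LPS (250 ng/mL final) plus ATP (1.25 mM final); secreted IL-1B measured by AlphaLISA after 16 hr, decreased signal indicating inhibition.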
TDP1 cell CPT: qHTS for Inhibitors of human tyrosyl-DNA phosphodiesterase 1 (TDP1): qHTS in cells in presence of CPT; chicken DT40 Tdp1-/-;hTDP1 cells + 20 nM CPT, ATP luminescence, 48 h; Potency, µM (highest dose often 46.2 µM), for the others: top-dose activity change, negative = growth inhibition, usual class: inhibitors; 12% of 420,000 active; further: potency means the concentration at half of the fitted maximal effect; nearly all actives have a fitted effect of over 55% in size
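Cell growth measured by CellTiter-Glo luminescence after a minimum 48 h, 37 C compound exposure with 20 nM CPT in Tdp1-knockout DT40 cells stably expressing hTDP1, seeded 400/well; qHTS titration format.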
An asterisk follows results filed as active; i = inactive; ? = inconclusive; · = not tested or not shown; [ ] = another dose, or the depositor's remark. Rows were chosen to be rich in hits. Some 19% of all compounds tested hit in one or more screens of this group. Unless noted, the call rests on the fitted dose curve; in most records, active means well fitted curve in the direction sought with a large enough effect; inconclusive means small, poorly fitted or top-dose-only effect, or another doubt; inactive means no such curve, though single readings can be large; an effect the other way counts as inactive or inconclusive. Unless noted, on the % scale 0 is the no-effect control and ±100 the full control effect.

SMILES	HT1080-NT tox	HT1080 IDH1KD tx	TDP1 cell noCPT	IL1B secr inh	TDP1 cell CPT
O=C(Nc1ccc(F)c(Cl)c1)C1Cc2c(-c3ccc4c(c3)OCO4)ccnc2O1 (stereo not drawn)	16.4µM*	25.9µM*	?	?	?
Cc1[nH]nc2nc(SCC(=O)NC3CCCCC3)n(-c3ccc(Br)cc3)c(=N)c12	-3.8%	?	6.51µM*	51.4	8.2µM*
CCCCNc1cc(NC(C)=O)cc2cc(OC)c(OC)cc12	-21.1%	-20.7%	?	51.7	18.4µM*
COc1ccc(CNC(=O)c2ccc3c(c2)nc2n3CCC(C)C2)c(OC)c1 (stereo not drawn)	·	·	?	·	2.1%
C=C1C(=O)OCC2C(C(=O)O)=CC3C(C)C(C)=CC123 (stereo not drawn)	-10.8%	?	18.4µM*	-70.3*	18.4µM*
CCOC(=O)N1CCN(C(=O)c2ccc(Cn3c(=S)[nH]c4cc(OCC)c(OCC)cc4c3=O)cc2)CC1	14.7%	14.1%	9.2µM*	10.3	10.3µM*
Cc1ccc(S(=O)(=O)N2CCC(C(=O)N3CCc4ccccc43)CC2)cc1C	-7.0%	-3.2%	18.4µM*	-2.0	?
Cc1cc(NC(=O)CSc2nc(-c3ccco3)cc(C(F)(F)F)n2)no1	0.581µM*	0.517µM*	0.731µM*	61.9	0.581µM*
COc1ccc(Nc2ccc3cc(S(=O)(=O)N4CCCC4)ccc3n2)cc1Cl	·	·	20.6µM*	·	20.6µM*
COCC(C)NC(=O)c1ccc(N(C)C)cc1 (stereo not drawn)	21.7%	11.0%	-0.4%	-17.6	9.4%
Cc1ccc(C(=O)NCC(=O)OCc2cc(=O)n3c(C)csc3n2)cc1	·	·	0.2%	·	-3.8%
O=C(Nc1nc2ccc(F)cc2s1)c1ccc([N+](=O)[O-])o1	?	-26.8%	7.31µM*	-100.7*	6.51µM*
O=C(c1ccccn1)N1CCCC(N2CCN(c3cccc(C(F)(F)F)c3)CC2)C1 (stereo not drawn)	-9.6%	-4.5%	14.6µM*	7.0	?
CCOC(=O)N1CCc2c(sc(NCc3ccc(N(C)C)cc3)c2C(=O)Nc2ccccc2OCC)C1	·	·	8.2µM*	·	?
O=C(CSc1nnc(SCc2ccccc2)s1)N/N=C/C=C\c1ccco1	-1.0%	-1.7%	?	0.0	?
O=C(c1cccs1)N(c1ccc(Br)cc1)C1C=CS(=O)(=O)C1 (stereo not drawn)	-3.7%	-2.2%	-13.4%	-25.9	?
O=C(Nc1c2c(nn1-c1ccccc1)CS(=O)(=O)C2)c1ccccc1Br	4.1%	12.6%	2.6%	i	0.1%
O=C1C(Cl)=C(NCc2cccnc2)C(=O)c2ccccc21	18.4µM*	?	8.2µM*	-101.2*	13µM*
Cc1ccc(C(=O)C(C(=O)/C=C/c2ccccc2)=C2SCCCS2)cc1	11.6µM*	10.3µM*	4.61µM*	-111.4*	5.8µM*
CCCC[C@@H]1CCCO[C@@](C(=O)NCc2ccccn2)(C(F)(F)F)C1	-1.0%	0.6%	?	2.2	18.4µM*
COc1cccc(CN2CCc3nc(Nc4ccc5c(c4)OCCO5)ncc3C2)c1OC	·	·	8.2µM*	·	20.6µM*
CC(C)Cn1nc(NC(=O)c2ccco2)c2cc3ccccc3nc21	-5.5%	14.6%	13µM*	39.7	14.6µM*
Nc1[nH]c(=O)[nH]c(=O)c1N=Nc1ccc(C(=O)O)cc1	2.3%	-0.9%	-1.1%	-0.5	-16.4%
CCCCCCCCn1ccc(=N)cc1	?	-22.2%	1.84µM*	-10.3	2.06µM*
CC(=O)c1ccc(OCc2cc(C(=O)N(C)Cc3cc(C)no3)no2)cc1	-0.7%	0.0%	-22.9%	0.9	-11.8%
SMILES	HT1080-NT tox	HT1080 IDH1KD tx	TDP1 cell noCPT	IL1B secr inh	TDP1 cell CPT
O=S(=O)(c1cccc(-c2nc3n(n2)Cc2ccccc2-3)c1)N1CCCC1	-5.7%	12.1%	?	-23.1	20.6µM*
Cc1cc(S(=O)(=O)C(CNC(=O)COc2ccc(Cl)cc2)c2cccs2)ccc1F (stereo not drawn)	·	·	?	·	2.59µM*
c1cc2c(c(NCc3ccncc3)c1)CCCC2	-6.2%	-10.7%	11.6µM*	16.5	11.6µM*
Cn1cccc1C1NC(=O)c2c(sc3c2CCC(C(C)(C)C)C3)N1 (stereo not drawn)	-8.3%	-1.7%	18.4µM*	?	-29.7%
COc1ccc(NC(=O)c2ccc(-n3nc(C)cc3C)cc2)cc1OC	4.5%	-2.3%	?	-51.1*	?
COc1ccccc1CNc1ncccn1	10.5%	9.1%	-0.4%	4.1	23.3%
COc1ccccc1NC(=O)CSc1nccc(-c2ccco2)n1	3.4%	6.6%	-18.6%	1.6	-24.4%
CC(OC(=O)CC1Sc2ccccc2NC1=O)C(=O)N(C)Cc1ccccc1 (stereo not drawn)	-14.2%	-10.0%	20.6µM*	38.1	?
COc1ccc(CNC(=O)CCc2nc3cccnc3n2Cc2ccc(OC)cc2)cc1	·	·	-18.0%	·	-4.8%
CC(CCc1ccccc1)NC(=O)/C=C/c1ccccc1 (stereo not drawn)	0.5%	5.3%	?	-4.4	-5.6%
Nc1ccc(Sc2ccccc2Cl)nc1	-12.9%	2.0%	-17.5%	-3.6	1.3%
COc1ccc2nc(C)cc(N3CC(C)OC(C)C3)c2c1 (stereo not drawn)	-3.2%	6.0%	-29.9%	24.0	?
O=C(Nc1nc2ccc(F)cc2s1)C1CCCO1 (stereo not drawn)	2.9%	0.9%	-13.6%	-8.7	-5.5%
COc1ccccc1NC(=O)c1c(NC(=O)c2ccccc2Cl)sc2c1CCC2	·	·	-7.0%	·	-2.0%
CC1CCN(C(C)C(=O)Nc2ccccc2-c2ccccc2)CC1 (stereo not drawn)	-24.6%	-15.0%	?	0.0	?
CCOC(=O)c1[nH]c(C)c(CCC(=O)NCc2ccc(OC)cc2)c1C	·	·	-26.6%	·	-2.1%
CCn1c(SCc2nc(-c3ccccc3)no2)nnc1-c1ccco1	3.8%	-2.0%	?	-3.0	-5.2%
Cc1cnc(CNc2cc(-c3cccnc3)ncn2)cn1	·	·	?	·	-6.0%
Cc1cccc(C(=O)OCC(=O)c2c(N)n(CC(C)C)c(=O)n(C)c2=O)c1O	?	-27.3%	23.1µM*	-3.2	23.1µM*
O=C(N/N=C/c1cccc([N+](=O)[O-])c1)c1c[nH]c2ccccc12	-13.8%	-6.8%	?	-11.7	-15.6%
COc1ccc(C2=Nc3ccccc3NC(=O)C2N(Cc2ccc(F)cc2)C(=O)c2ccco2)cc1 (stereo not drawn)	?	?	?	-1.5	?
CCC(C)NS(=O)(=O)c1ccc(NC(=O)C(Sc2ccccc2)c2ccccc2)cc1 (stereo not drawn)	-28.0%	?	?	-54.4*	?
CN1/C(=C\C(=O)c2ccco2)C(C)(C)c2ccccc21	?	10µM*	3.66µM*	?	2.59µM*

Compound activity (PubChem)
